# In PubChem BioAssay AID2174 (The Scripps Research Institute Molecular Screening Center, 2009):
# The whole screen tested about 320,000 compounds, of which about 500 (0.16%) were called active. For the sample, actives were picked, then their nearest neighbours and some compounds at random. Unmarked numbers belong to inactive results.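 Rule for the calls: active = inhibition above the mean of all tested compounds plus 3 SD, set per campaign (cut at about 14% in these data); inactive = the rest.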
# Target: Acyl-protein thioesterase 1 (Homo sapiens) (UniProt O75608)
# Sequence (O75608 whole entry, looked up): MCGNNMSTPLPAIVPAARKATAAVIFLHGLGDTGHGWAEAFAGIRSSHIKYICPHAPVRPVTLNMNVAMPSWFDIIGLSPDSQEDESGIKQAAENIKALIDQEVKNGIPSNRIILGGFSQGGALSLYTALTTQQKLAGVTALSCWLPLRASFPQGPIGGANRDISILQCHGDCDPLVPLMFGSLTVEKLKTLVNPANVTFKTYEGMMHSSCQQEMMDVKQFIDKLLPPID
# Experiment: LYPLA1 inhibitors, primary screen, counter-screen for PME1 inhibitor project, biochemical, fluorescence polarization, FP-Rh probe ABPP (AID 2174);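 note: inhibitors block serine hydrolase probe labeling of LYPLA1 so polarization falls; 0% = enzyme with DMSO and 100% = wells lacking LYPLA1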
# Conditions: recombinant LYPLA1, FP-Rh probe fluorescence polarization; at 5.9 µM; hits give high values
row,SMILES,inhibition
1,C=CCNC(=O)c1sc(SC)cc1-c1ccc(Cl)cc1,21.3% (active)
2,Cc1c(Br)c([N+](=O)[O-])nn1CC(=O)N1CCN(Cc2ccccc2)CC1,1.03%
3,COCCCN(C(=O)CSCc1ccc(C)cc1)c1c(N)n(Cc2ccccc2)c(=O)[nH]c1=O,-5.33%
4,Cc1ccc(OCC(=O)Oc2ccccc2[N+](=O)[O-])cc1,1.05%
5,COc1ccc(CNC(=O)C(=O)NCC2OCCN2C(=O)c2ccc(OC)cc2)cc1 (stereo unspecified),-3.36%
6,CC(=O)N1C(C)c2ccccc2C(C)(C)CC12CCCCC2 (stereo unspecified),0.06%
7,C/C(Cn1nnc2ccccc21)=N\OC(=O)c1cc(F)c(F)cc1Cl,-3.21%
8,CCOC(=O)NN1C(=O)c2ccccc2NC1c1ccccc1O (stereo unspecified),2.15%
9,CCCN(CCC)C(=O)C1c2ccccc2Oc2ccccc21,-1.51%
10,COc1cccc(CNS(=O)(=O)c2csc(C(N)=O)c2)c1,-2.15%
11,CCCCn1c(N)c(N(CCC(C)C)C(=O)c2ccc(COc3ccccc3)o2)c(=O)[nH]c1=O,2.38%
12,CCOc1ccc(S(=O)(=O)N2CCCC(C(=O)N3CCC(C(N)=O)CC3)C2)cc1Cl (stereo unspecified),-0.84%
13,CC(CC(=O)C1C(C)C=CCC1(C)C)NNC(N)=O (stereo unspecified),0.24%
14,O=C(COC(=O)CCOc1ccccc1)Nc1cc(S(=O)(=O)N2CCCCC2)ccc1Cl,-5.97%
15,Nc1nc(SCC(=O)NNc2c(Cl)cc(Cl)cc2Cl)n[nH]1,2.34%
16,NS(=O)(=O)c1ccc(NC(=S)NNC(=O)c2cccs2)cc1,0.82%
17,CCOc1ccc(C(=O)NCC(=O)N2CCN(c3ccc(C(F)(F)F)cn3)CC2)cc1,2.56%
18,COc1cccc(NC(=O)C2CCCN2C(=O)OCc2ccccc2)c1 (stereo unspecified),1.14%
19,O=C(CN1CCCCCC1)Nc1ccc(S(=O)(=O)N2CCCCC2)cc1,1.21%

row,SMILES,inhibition
1,Cc1ccccc1Nc1nc(N)nc(CSc2ccccc2)n1,-4.27%
2,CCOc1ccc(C(=O)NC(=S)Nc2ccc(N3CCOCC3)c(Cl)c2)cc1[N+](=O)[O-],19.9% (active)
3,O=C(COc1ccccc1Cl)Nc1ccc(C(=O)c2ccc(C(=O)O)cc2)cc1,0.16%
4,Cc1cccc(N2CCN(C(=O)CCS(=O)(=O)c3ccc4c(c3)NC(=O)C(C)S4)CC2)c1C (stereo unspecified),2.02%
5,O=c1[nH]n(-c2cccc(Cl)c2)c2ncccc12,29.8% (active)
6,COc1cccc(NC(=O)N2CCCC2C(=O)NC2CCCCC2)c1 (stereo unspecified),15.1% (active)
7,CCn1cc(-c2cc(C(=O)O)on2)c(C)n1,-0.98%
8,Cc1[nH]c2ccc(C(=O)N3CCN(C)CC3)cc2c1C,2.14%
9,Cc1sc2ncn(CC(=O)NCCCC(=O)NCc3ccc(F)cc3)c(=O)c2c1C,3.83%
10,COc1cnn(-c2ccc([N+](=O)[O-])cc2)c(=O)c1Cl,3.8%
11,Cc1cc2ccccn2c1C(=O)c1cccc(S(=O)(=O)N2CCOCC2)c1,-1.9%
12,Cc1ccc(NC(=O)NNC(=O)c2sccc2-n2cccc2)cc1,-1.32%
13,CCc1[nH]nc(C(=O)N2CCCC(CO)(Cc3ccc(F)cc3F)C2)c1C (stereo unspecified),-0.39%
14,CCOc1ncccc1C(=O)OCC(=O)c1c[nH]c2ccccc12,-4.27%
15,C=C(C)CSc1nc(N)c2c3c(sc2n1)CCC3,-2.73%
16,CCCCN(C(=O)/C=C/c1ccco1)c1c(N)n(CC(C)C)c(=O)[nH]c1=O,-1.43%
17,O=C(Nc1cccc(Cl)c1)c1cncn1-c1ccc(F)cc1,-4.38%
18,O=c1[nH][nH]c(C(F)(F)F)c1C=NCc1ccccc1Cl,1.78%
19,CCNc1ccc(C(=O)OCC(=O)N2c3ccccc3NC(=O)C2(C)C)cc1[N+](=O)[O-],2.28%

row,SMILES,inhibition
1,O=c1c(-c2cccc(Cl)c2)c[nH]n1-c1ccccc1,-3.25%
2,COc1cc(OC)cc(C(=O)NNC(=O)CNC(=O)c2ccc(Br)o2)c1,-3.43%
3,CC/C(=N\NC(=O)c1c(C)nc2ccccn12)c1ccc(Cl)cc1,-2.24%
4,CC1=C(C)C(=O)OC(C(C)C2CCC3C4CC=C5CC(OC6OC(COC7OC(CO)C(O)C(O)C7O)C(O)C(O)C6O)CC(O)C5(C)C4CCC23C)C1 (stereo unspecified),-11.7%
5,COc1cc(OC)cc(-c2c(-c3ccc(F)cc3)c3cc(-c4ccc5cc[nH]c5c4)ccc3n2C)c1,-1.29%
6,COc1cccc(NC(=S)NC(=O)c2c(Cl)c(C)nn2C)c1,-3.22%
7,COc1ccc(NS(=O)(=O)c2cccc(C(=O)NCCc3ccc(S(N)(=O)=O)cc3)c2)cc1,0.92%
8,Cc1ccc(Oc2ccc3c(c2)C(=O)N(c2cccc4cccnc24)C3=O)cc1,-5.81%
9,COc1cccc(/C=C/C(=O)OCC(=O)N2CCCc3ccccc32)c1,-0.36%
10,COc1cccc(-c2nc(CS(=O)CC(=O)NCc3ccc(F)cc3)c(C)o2)c1 (stereo unspecified),1.75%
11,CCN1C(=O)/C(=C2/Sc3ccccc3N2CCCS(=O)(=O)O)SC1=S,14.2% (active)
12,Cc1ccc(N(CC(=O)NC2CCCCC2)C(=O)CCCC(=O)Nc2ccccn2)c(C)c1,-5.08%
13,Cc1ccc(OCc2cc(C(=O)N(C)CCc3ccccc3)no2)cc1C,2.48%
14,Cc1ccc(N2CCN(C3=NC(=O)/C(=C\c4cccs4)S3)CC2)cc1,29% (active)
15,CCOC(=O)c1nnn2c1nc(N1CCN(c3ccccc3)CC1)c1ccccc12,-0.46%
16,CN(CCOc1ccccc1)C(=O)c1cc(COc2c(F)cccc2F)on1,17.4% (active)
17,COc1ccc(C(C)NC(=O)C2CCCC2)cc1 (stereo unspecified),0.96%
18,O=C(NCCc1ccccc1)C(=O)NCC1OCCN1S(=O)(=O)c1cccs1 (stereo unspecified),2.86%
